Our source for the outcome and AC50 values is PubChem BioAssay (EPA / NIEHS).

Activity calls are given as the source filed them. The calls were made as follows: active = hit-call score of the fitted dose curve at least 0.9, where 1 is the maximum; inactive = score below 0.9.

Read-out in test [1]: Interleukin-1 alpha (IL1a), IL1A (gene 3552)
Put plainly: BSK_KF3CT_IL1a: BioMAP Diversity Plus: KF3CT Assay for Interleukin-1 alpha (IL1a) Biomarker Activity (AID 2283070). Particulars: primary human keratinocytes with fibroblasts; actives raise or lower the signal. The essentials: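 Primary skin co-culture (keratinocytes, foreskin fibroblasts), 24 h exposure; ELISA for IL-1a; bidirectional curve fit vs DMSO.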

Read-out in test [2]: TIMP metallopeptidase inhibitor 2 (TIMP2), TIMP2 (gene 7077)
As to the kind of experiment: BSK_KF3CT_TIMP2: BioMAP Diversity Plus: KF3CT Assay for TIMP metallopeptidase inhibitor 2 (TIMP2) Biomarker Activity (AID 2283071). As to conditions: primary human keratinocytes with fibroblasts; actives raise or lower the signal. The essentials:
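ELISA readout of TIMP-2 in keratinocyte plus foreskin fibroblast co-cultures (human skin primary cells), 24 h post-dose. Gain or loss of signal fitted relative to DMSO.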

Read-out in test [3]: Transforming growth factor beta 1 (TGFb1), TGFB1 (gene 7040)
As to the kind of experiment: BSK_KF3CT_TGFb1: BioMAP Diversity Plus: KF3CT Assay for Transforming growth factor beta 1 (TGFb1) Biomarker Activity (AID 2283072). Particulars: primary human keratinocytes with fibroblasts; actives raise or lower the signal. Put shortly:
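Read-out: ELISA for TGF-b1 in keratinocyte/foreskin fibroblast human skin co-culture, 24 h after dosing; bidirectional curve fit vs DMSO baseline; gain or loss of signal scored.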

Read-out in test [4]: C-C motif chemokine 2 (Homo sapiens) (UniProt P13500)
Put plainly: BSK_KF3CT_MCP1: BioMAP Diversity Plus: KF3CT Assay for Monocyte Chemoattractant Protein 1 (MCP1/CCL2) Biomarker Activity (AID 2283073). Particulars: primary human keratinocytes with fibroblasts; actives raise or lower the signal. Put shortly: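 ELISA read-out of MCP-1, 24 h post-dose, in primary human skin keratinocytes co-cultured with fibroblasts. Parallel SRB staining monitors cytotoxicity; changes fitted both directions relative to DMSO.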

Read-out in test [5]: Matrix Metallopeptidase 9 (MMP9), MMP9 (gene 4318)
Put plainly: BSK_KF3CT_MMP9: BioMAP Diversity Plus: KF3CT Assay for Matrix Metallopeptidase 9 (MMP9) Biomarker Activity (AID 2283074). As to conditions: primary human keratinocytes with fibroblasts; actives raise or lower the signal. Put shortly:
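ELISA read-out of MMP-9 at 24 h post-dosing in a co-culture of human skin keratinocytes and foreskin fibroblasts. Gain or loss of signal was fitted in both directions against DMSO.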

Read-out in test [6]: urokinase plasminogen activator (uPA), PLAU (gene 5328)
As to the kind of experiment: BSK_KF3CT_uPA: BioMAP Diversity Plus: KF3CT Assay for urokinase plasminogen activator (uPA) Biomarker Activity (AID 2283075). Particulars: primary human keratinocytes with fibroblasts; actives raise or lower the signal. Put shortly:
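Skin co-culture (keratinocytes + foreskin fibroblasts), human primary; 24 h post-dose; uPA by ELISA; gain/loss fit vs DMSO baseline.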

Read-out in test [7]: CD40, CD40 (gene 958)
As to the kind of experiment: BSK_LPS_CD40: BioMAP Diversity Plus: LPS Assay for CD40 Biomarker Activity (AID 2283076). As to conditions: primary human HUVEC with PBMC; actives raise or lower the signal. The essentials:
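In the LPS system of human endothelial cells with peripheral blood mononuclear cells, CD40 levels were read by ELISA 24 h post-treatment. Signal changes in either direction were fitted against the DMSO baseline, with parallel SRB protein staining.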

Read-out in test [8]: E-selectin (Homo sapiens) (UniProt P16581)
As to the kind of experiment: BSK_LPS_Eselectin: BioMAP Diversity Plus: LPS Assay for Eselectin Biomarker Activity (AID 2283077). As to conditions: primary human HUVEC with PBMC; actives raise or lower the signal. The essentials: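 E-selectin ELISA on LPS-stimulated endothelial cell/PBMC co-cultures, read 24 h post-treatment; gains and losses fitted against DMSO. Parallel SRB staining (0.1% SRB after 10% TCA fixation, 560 nm) flags overt cytotoxicity.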

A short description of test [9]: BSK_LPS_SRB: Viability Assessment in the BioMAP Diversity Plus: LPS Assay (AID 2283079).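 Also: total protein by sulforhodamine B absorbance as a cytotoxicity measure; measured one day after compound addition.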 As to conditions: primary human HUVEC with PBMC. The essentials:
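SRB viability endpoint: cells fixed with 10% TCA, stained with 0.1% SRB, read at 560 nm, 24 h post-dose. HUVEC/PBMC co-culture; signal change in either direction scored relative to DMSO.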

Read-out in test [10]: Interleukin-1 alpha (IL1a), IL1A (gene 3552)
As to the kind of experiment: BSK_LPS_IL1a: BioMAP Diversity Plus: LPS Assay for Interleukin-1 alpha (IL1a) Biomarker Activity (AID 2283080). As to conditions: primary human HUVEC with PBMC; actives raise or lower the signal. Put shortly:
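Readout is IL-1a level by ELISA, 24 h post-dose, fitted as gain or loss relative to DMSO. System: LPS-activated human primary co-culture of vascular endothelium and peripheral blood mononuclear cells, with parallel SRB total-protein cytotoxicity.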

Read-out in test [11]: Monocyte Chemoattractant Protein-1 (MCP1), CCL2 (gene 6347)
Put plainly: BSK_LPS_MCP1: BioMAP Diversity Plus: LPS Assay for Monocyte Chemoattractant Protein-1 (MCP1) Biomarker Activity (AID 2283081). As to conditions: primary human HUVEC with PBMC; actives raise or lower the signal. The essentials: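 Secreted MCP-1 read by ELISA at 24 h post-dosing in an LPS-activated co-culture of endothelial cells with peripheral blood mononuclear cells. Fits run in both directions, DMSO as baseline; parallel SRB staining tracks overt cytotoxicity.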

A short description of test [12]: BSK_LPS_PGE2: BioMAP Diversity Plus: LPS Assay for Prostaglandin E2 (PGE2) Biomarker Activity (AID 2283082). As to conditions: primary human HUVEC with PBMC; actives raise or lower the signal. The essentials: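 ELISA read-out of PGE2 from human umbilical vein endothelial cells co-cultured with peripheral blood mononuclear cells under LPS, 24 h post-dose. Gain or loss of signal scored relative to DMSO baseline.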

Read-out in test [13]: Macrophage colony-stimulating factor (MCSF), CSF1 (gene 1435)
As to the kind of experiment: BSK_LPS_MCSF: BioMAP Diversity Plus: LPS Assay for Macrophage colony-stimulating factor (MCSF) Biomarker Activity (AID 2283083). As to conditions: primary human HUVEC with PBMC; actives raise or lower the signal. The essentials: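 Bidirectional fitting against DMSO was applied to M-CSF levels read by ELISA at 24 h post-dose. The system pairs human umbilical vein endothelium with peripheral blood mononuclear cells; parallel SRB staining tracked cytotoxicity.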

Read-out in test [14]: Tissue Factor, F3 (gene 2152)
As to the kind of experiment: BSK_LPS_TissueFactor: BioMAP Diversity Plus: LPS Assay for Tissue Factor Biomarker Activity (AID 2283084). Particulars: primary human HUVEC with PBMC; actives raise or lower the signal. Put shortly:
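Compound was added to an endothelial cell/PBMC co-culture, and after 24 h tissue factor (CD142) was read by ELISA. Gain or loss of signal was fitted against a DMSO baseline, and parallel SRB staining (560 nm) tracked overt cytotoxicity.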

Read-out in test [15]: Tumor necrosis factor (Homo sapiens) (UniProt P01375)
Put plainly: BSK_LPS_TNFa: BioMAP Diversity Plus: LPS Assay for Tumour Necrosis Factor alpha (TNFa) Biomarker Activity (AID 2283085). Particulars: primary human HUVEC with PBMC; actives raise or lower the signal. Put shortly: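 HUVEC/PBMC co-culture, LPS-stimulated; 24 h post-dose; TNFa by ELISA; gain or loss of signal fitted bidirectionally vs DMSO baseline.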

Read-out in test [16]: Vascular cell adhesion molecule 1 (VCAM1), VCAM1 (gene 7412)
As to the kind of experiment: BSK_LPS_VCAM1: BioMAP Diversity Plus: LPS Assay for Vascular cell adhesion molecule 1 (VCAM1) Biomarker Activity (AID 2283086). Particulars: primary human HUVEC with PBMC; actives raise or lower the signal. The essentials:
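ELISA read-out of VCAM-1 at 24 h post-dosing in an LPS-driven HUVEC/PBMC primary human co-culture; gain or loss of signal fitted bidirectionally against DMSO baseline. Cytotoxicity tracked in parallel cultures by SRB total-protein staining.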

Read-out in test [17]: CD38, CD38 (gene 952)
As to the kind of experiment: BSK_SAg_CD38: BioMAP Diversity Plus: SAg Assay for CD38 Biomarker Activity (AID 2283087). As to conditions: primary human HUVEC with PBMC; actives raise or lower the signal. Put shortly: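 Measures CD38 on a human endothelial/PBMC co-culture driven by SEB and TSST-1, 24 h after compound exposure, using ELISA with fluorescence detection; DMSO defines baseline for bidirectional curve fitting.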

Read-out in test [18]: CD69, CD69 (gene 969)
As to the kind of experiment: BSK_SAg_CD69: BioMAP Diversity Plus: SAg Assay for CD69 Biomarker Activity (AID 2283089).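 As to AC50: cell surface CD69 protein quantified by ELISA with fluorescence detection.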 As to conditions: primary human HUVEC with PBMC; actives raise or lower the signal. Put shortly:
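ELISA, fluorescence read-out: CD69 on human umbilical vein endothelial cell + PBMC co-culture, 24 h post-dosing. Gain or loss of signal fitted bidirectionally against DMSO baseline.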

Read-out in test [19]: CD40, CD40 (gene 958)
As to the kind of experiment: BSK_SAg_CD40: BioMAP Diversity Plus: SAg Assay for CD40 Biomarker Activity (AID 2283088). Particulars: primary human HUVEC with PBMC; actives raise or lower the signal. The essentials: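 CD40 is measured by fluorescence ELISA in an endothelial/PBMC primary human co-culture at 24 h post-dose. Fitting is bidirectional, DMSO baseline. Parallel SRB staining (560 nm) flags cytotoxicity.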

Chain of Tumor necrosis factor (Homo sapiens) (P01375 whole entry, looked up): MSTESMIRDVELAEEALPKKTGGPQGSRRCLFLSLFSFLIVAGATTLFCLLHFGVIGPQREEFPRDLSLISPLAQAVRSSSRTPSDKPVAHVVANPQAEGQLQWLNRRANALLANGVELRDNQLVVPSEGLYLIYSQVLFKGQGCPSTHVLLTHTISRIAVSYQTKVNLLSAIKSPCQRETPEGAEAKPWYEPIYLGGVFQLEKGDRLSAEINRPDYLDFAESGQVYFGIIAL
Chain of E-selectin (Homo sapiens) (P16581 whole entry, looked up): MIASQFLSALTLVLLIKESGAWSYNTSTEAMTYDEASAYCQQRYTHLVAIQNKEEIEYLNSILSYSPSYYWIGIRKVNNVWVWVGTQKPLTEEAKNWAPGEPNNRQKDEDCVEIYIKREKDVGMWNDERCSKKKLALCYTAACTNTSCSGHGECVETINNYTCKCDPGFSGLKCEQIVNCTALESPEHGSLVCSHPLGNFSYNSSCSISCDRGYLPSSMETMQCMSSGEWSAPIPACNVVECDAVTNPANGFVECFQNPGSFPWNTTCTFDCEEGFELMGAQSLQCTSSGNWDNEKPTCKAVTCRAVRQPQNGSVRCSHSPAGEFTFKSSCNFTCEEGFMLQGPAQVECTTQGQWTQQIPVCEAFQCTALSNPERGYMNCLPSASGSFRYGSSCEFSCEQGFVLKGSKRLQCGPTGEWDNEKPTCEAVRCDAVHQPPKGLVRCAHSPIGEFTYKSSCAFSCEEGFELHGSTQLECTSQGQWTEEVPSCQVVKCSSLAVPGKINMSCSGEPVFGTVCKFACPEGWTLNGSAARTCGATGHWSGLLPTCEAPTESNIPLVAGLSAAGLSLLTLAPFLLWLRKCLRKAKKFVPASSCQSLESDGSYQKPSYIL

As to `CC(C)CCCCCOC(=O)CS`, the outcome in test [1], in test [2], in test [3], in [4], in test [5] and in [6] was inactive. In addition, the outcome in test [7], in test [8], in test [9], in test [10], in [11] and in [12] was inactive. In addition, the outcome in test [13], in test [14], in test [15], in test [16], in test [17] and in test [18] was inactive.
`O=C(Oc1ccccc1)c1ccccc1C(=O)Oc1ccccc1`: the result in test [1], in test [2], in test [3], in test [4], in [5] and in test [6] was inactive. The outcome in [7], in test [8], in [9], in test [10], in test [11] and in test [12] was inactive. Further, the outcome in test [13], in test [14], in test [15] and in test [16] was inactive. Further, the results for the concentration at half-maximal activity (AC50) in [17] and in test [18] were 29.7 µM (active) and 24.1 µM (active), respectively.
Take `Clc1cc(Cl)c(Cl)c(Cl)c1Cl`: the result in [1], in test [3], in test [4], in test [5], in test [6] and in [7] was inactive. In addition, the outcome in test [8], in test [9], in [11], in test [12], in test [13] and in test [15] was inactive. The outcome in [16], in [17], in test [19] and in test [18] was inactive. The AC50 (commonly the concentration at which the activity in the assay is half-maximal) in test [2] was 20 µM (active); in test [10] it was 16.2 µM (active).
With `CCOC(=O)C1=NOC(c2ccccc2)(c2ccccc2)C1`, the result in [1], in test [2], in test [4], in test [5], in test [6] and in [7] was inactive. Moreover, the outcome in test [8], in [9], in [10], in test [11], in test [12] and in [13] was inactive. Further, the result in test [14], in test [15], in test [16], in test [17] and in test [18] was inactive. For the same molecule, the AC50 in [3] was 0.113 µM (active).
